Measurements published in the supplement of paper PMC8728848.
This excerpt belongs to a sample that is enriched for the strongest signals.

Legend:
Experiment in all cases: glycan array binding signal (z-score within array); higher = stronger binding
Conditions in all cases: glycan notation: IUPAC condensed, linker removed; mutation: R186S
[1] = molecular target: Neu5Ac(a2-3)Gal(b1-3)[Neu5Ac(a2-3)Gal(b1-4)]GlcNAc
Procedure, shortened: (§1)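 The Consortium for Functional Glycomics database supplied 3228 glycan arrays, of which those lacking an available protein sequence were dropped. The binding signal, a within-array Z-score, was averaged across arrays of the same protein sequence and across linkers. Negative scores can be read as non-binding.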

[2] = molecular target: Neu5Ac(a2-3)Gal(b1-4)[Fuc(a1-3)]GlcNAc(b1-3)GalNAc
Procedure, shortened: as §1

[3] = molecular target: Neu5Ac(a2-3)GalNAc(b1-4)GlcNAc
Procedure, shortened: as §1

[4] = molecular target: Neu5Ac(a2-6)Gal(b1-4)GlcNAc(b1-2)Man(a1-3)[Gal(b1-4)GlcNAc(b1-2)Man(a1-6)]Man(b1-4)GlcNAc(b1-4)GlcNAc
Procedure, shortened: as §1

[5] = molecular target: Neu5Ac(a2-6)Gal(b1-4)GlcNAc(b1-2)Man(a1-3)[Neu5Ac(a2-6)Gal(b1-4)GlcNAc(b1-2)Man(a1-6)]Man(b1-4)GlcNAc(b1-4)GlcNAc
Procedure, shortened: as §1

[6] = molecular target: Neu5Ac(a2-6)Gal(b1-4)GlcNAc(b1-3)Gal(b1-3)GlcNAc
Procedure, shortened: as §1

[7] = molecular target: Neu5Ac(b2-6)Gal(b1-4)GlcNAc
Procedure, shortened: as §1

Neu5Ac(b2-6)GalNAc = molecular target: Neu5Ac(b2-6)GalNAc
Procedure, shortened: as §1

[8] = molecular target: Neu5Ac9Ac(a2-3)Gal(b1-3)GlcNAc
Procedure, shortened: as §1

B1: Gal 3 (Homo sapiens), P17931 (protein)
chain: MADNFSLHDALSGSGNPNPQGWPGAWGNQPAGAGGYPGASYPGAYPGQAPPGAYPGQAPPGAYHGAPGAYPGAPAPGVYPGPPSGPGAYPSSGQPSAPGAYPATGPYGAPAGPLIVPYNLPLPGGVVPRMLITILGTVKPNANILDFQRGNDVAFHFNPRFNENNRRVIVCNTKLDNNWGREESQSVFPFESGKPFKIQVLVEPDHFKVAVNDAHLLQYNHRVKKLNEISKLGISGDIDLTSASYTMI
glycan array binding signal (z-score) [1]: -0.076
glycan array binding signal (z-score) [2]: 0.182
glycan array binding signal (z-score) [3]: -0.062
glycan array binding signal (z-score) [4]: 0.028
glycan array binding signal (z-score) [5]: -0.05
glycan array binding signal (z-score) [6]: -0.061
glycan array binding signal (z-score) [7]: -0.083
glycan array binding signal (z-score) (Neu5Ac(b2-6)GalNAc): -0.023
glycan array binding signal (z-score) [8]: -0.069
